The values that follow come from PubChem BioAssay (NCI).

This is part of a sample that, as a whole, favours compounds with a hit. Of some 83,000 tested, about 20% had one in any assay.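 Each cell line was grown in a 96-well plate and treated with one concentration of compound for 48 hours. Values below 10 were considered active.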 The source made the active and inactive calls.

In the test the test system is SNB-75 CNS. Description: NCI-60 one-dose screen, 48 h (100 = growth as untreated, 0 = no growth, -100 = all killed). As to conditions: 10 µM unless noted. The method, then:
Growth inhibition of the SNB-75 human tumor cell line is measured as a screen for anti-cancer activity. Cells are grown in 96 well plates and exposed to the test compound for 48 hours. Compounds are tested at a single concentration, which is 10^-5 M for most compounds. The reported endpoint is percent growth (GI% or GIPRCNT), where numbers from 0 - 100% represent growth inhibition, and numbers from -100% - 0 represent cell death. For example, a value of 40 represents 60% growth inhibition. A value of 0 means no net growth occurred over the course of the experiment. A value of -40 indicates 40% of cells at the beginning of the experiment died by the end of the experiment. A value of -100 means all cells are dead at the end of the experiment.
NCI-60 Human Tumor Cell Lines Screen was performed using the standard one-dose NCI protocol, which is described in more detail at https://dtp.cancer.gov/discovery_development/nci-60/default.htm.
Compounds with GIPRCNT values below 10 were considered active. Activity score was based on GIPRCNT using the following formula: […]
Score is 0 for GIPRCNT values of 100 or above, 50 for GIPRCNT values of 0, and 100 for GIPRCNT values of -100.
As for `COc1ccc2c(c1)c(-c1nc(-c3c[nH]c4ccncc34)cs1)cn2C`, the growth is -97.5% (active).
In the case of `CN1C(=O)/C(=C\c2nc([P+](c3ccccc3)(c3ccccc3)c3ccccc3)c(N3CCOCC3)o2)SC1=S`, the growth is 92.1% (inactive).
As for `O=C(Nc1cccc2ccccc12)NC1CC1`, the growth is 83.6% (inactive).
As to `COc1ccc(-c2nc3c(ncc4ccc(=O)[nH]c43)s2)cc1`, the growth was 102% (inactive).
Consider `CCN(CC)S(=O)(=O)c1ccc(S(=O)(=O)N2CCC[C@@H](C(=O)N3CCN(c4nc(C(C)C)no4)CC3)C2)cc1`, for which the growth was 56.4% (inactive).
For `CS(=O)(=O)Nc1cc(-c2ccc3ncnc(Nc4ccc5c(cnn5Cc5ccc(F)cc5)c4)c3c2)cnc1Cl`, the growth was -10.1% (active).
Consider `CCOC(=O)C1=C(C)NC(=O)NC1c1c(Cl)n(CCCl)c2ccccc12` (stereo not given), for which the growth was 85.4% (inactive).
Consider `O=S(=O)(Nc1cc(Cl)ccc1Cl)c1ccc(-c2cnc(C3CC3)o2)cc1`, for which the growth is -8.98% (active).
Under `N#Cc1nc(-c2ccc(F)cc2)oc1S(=O)(=O)N1CCOCC1` stands 91.2% (inactive); under `CC/C(=C(/c1ccc(Cl)cc1)c1ccc(OCCN2CCCCC2)cc1)c1ccc(OC)cc1`, 103% (inactive); under `COc1ccc(OC)c(Nc2nnc(-c3ccc(O)c(OC)c3)o2)c1`, 15.2% (inactive).
As for `CC1=C2[C@@H](CC1)[C@]1(C)O[C@@](C(C)C)(C[C@H]1OC(=O)[C@H](C)O)[C@H]2OC(=O)/C=C/c1ccccc1`, the growth was 66.4% (inactive).
With `Cc1cc(N2CCN(CCNc3ccnc4cc(Cl)ccc34)CC2)nc(N2CCOCC2)n1`, the growth was 88.3% (inactive).
Regarding `CCOC(=O)c1cc2c(n1C)-c1nc(NC(C)=O)sc1CCC2`, the growth was 71.4% (inactive).
`CCCc1c(OC(=O)c2ccccc2)nc2[nH]c(=O)sc2c1C`: the growth is 88.9% (inactive).
Regarding `N#C/C(=C\c1c(-c2ccccc2)[nH]c2ccccc12)C(N)=O`, the growth is 32.5% (inactive).
Regarding `O=C(Nc1nc2ccccc2s1)c1ccc(F)cc1`, the growth is 96.7% (inactive).
For the molecule `CCOc1ccccc1Cn1ccnc1CCc1c(Cl)c(O)cc(O)c1C(=O)OC`, the growth is 88.2% (inactive).
With `CCN(CC)c1ccc(\C=N/N=C(N)/C(N)=N\N=C/c2ccc(N(CC)CC)cc2)cc1` the figure was 93% (inactive); with `COc1cc2ncnc(Nc3ccc(F)c(Cl)c3)c2cc1OCC(=O)N1CCN(c2ccccc2)CC1`, 83.7% (inactive); with `CCOC(=O)c1nn(-c2ccc(S(N)(=O)=O)cc2)c2nc(C)cc(=O)n12`, 94.8% (inactive).
As for `COc1cc2c(cc1OCCCN1CCN(CCCOc3cc4c(cc3OC)C(=O)N3CCC[C@H]3C=N4)CC1)C=CC(C)(C)O2`, the growth was -98.2% (active).
For `O=C(Nc1ccc(Oc2cccc(Cl)c2)c(Cl)c1)c1cnccn1`, the growth was -20.9% (active).
For `O=C(NCc1ccc(Cl)cc1Cl)C1CCC(=O)N1c1cccs1` (stereo not given), the growth is 77.6% (inactive).
In the case of `C=C(C)[C@@H]1CCC[C@]2(COS(=O)(=O)c3ccc(C)cc3)CC[C@]3(C)[C@@H](CC[C@@H]4[C@@]5(C)CCCNC(C)(C)[C@@H]5CC[C@]43C)[C@@H]12`, the growth was 81.6% (inactive).
In the case of `c1ccc2cc(C[n+]3ccn(CCCCCCCCCCn4cc[n+](Cc5ccc6ccccc6c5)c4)c3)ccc2c1`, the growth was -1.15% (active).
As for `N#Cc1nc(-c2ccc(F)cc2)oc1S(=O)(=O)N1CCCCC1`, the growth was 92% (inactive).
Consider `O=C(Nc1cccc(-c2ccc(Cl)c(C(F)(F)F)c2)c1)C1CCN(Cc2cccc3cccnc23)CC1`, for which the growth is 40.3% (inactive).
On to `COc1cc2oc(-c3cccc(NC(=O)c4ccccc4)c3)cc(=O)c2c(OC)c1OC`, for which the growth was 77.4% (inactive).
`OB1OCc2cc(/C=C/c3cccc(C(F)(F)F)c3)ccc21`: the growth is -19.3% (active).
`c1ccc([P+](c2ccccc2)(c2ccccc2)c2ccc3c4ccc([P+](c5ccccc5)(c5ccccc5)c5ccccc5)c5cccc(c6cccc2c63)c54)cc1`: the growth is 13.5% (inactive).
Under `C=C(CBr)[C@@H]1CC[C@]2(C(=O)O)CC[C@]3(C)[C@H](CC[C@@H]4[C@@]5(C)CCC(=O)C(C)(C)[C@@H]5CC[C@]43C)[C@@H]12` stands 98.7% (inactive).
`O=C(/C=C/c1ccccc1)Nc1ncc(Cc2ccccc2Cl)s1`: the growth is 15.8% (inactive).
With `COC1=CC(c2ccc[nH]2)=N/C1=C\c1[nH]c(C)c(CC(=O)OCc2ccccc2)c1CCC(=O)OCc1ccccc1` the figure was -6.6% (active).
For the molecule `Cc1ccc(Nc2cc(N)nc(N)n2)cc1Cl`, the growth is 80.2% (inactive).
`CCOC(=O)C/C(=N\Nc1cc(=O)[nH]c2ccc(Br)cc12)C(=O)OCC`: the growth was 88.2% (inactive).
In the case of `CCOC(=O)n1ccn(C)c1=S`, the growth is 104% (inactive).
Under `Cc1cc(C(=O)Nc2ncc(Cc3cccc(C(F)(F)F)c3)s2)c2ccccc2n1` stands 18.1% (inactive); under `COc1cc(C2c3cc(OC(C)=O)c(OC)cc3CC3C(=O)OCC32)ccc1OC(C)=O` (stereo not given), 94.5% (inactive); under `COC1=CC(c2ccc[nH]2)=N/C1=C\c1[nH]c(C)c(C)c1CCC(=O)OCc1ccccc1`, -2.99% (active).
